Experimental data as given in the supplement of paper PMC7366291.
Counter-ions that a name gives are not always drawn. ± gives the standard deviation or the standard deviation of the averaged measurements.

How the values were obtained:
Conditions in all cases: 25 µM; exposure: 24-48 hpf
[1] = test system: Danio rerio Tg(wt1b:EGFP) embryo, pronephros; assay: glomerular separation, fold change vs DMSO control; higher = glomeruli further apart (abnormal)
In short: (§1)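 Every feature is expressed as a fold change relative to the averaged DMSO-treated embryos of the same day. The exposure ran from 24 to 48 hpf at 28.5°C, with dechorionated Tg(wt1b:EGFP) zebrafish embryos in HEPES-buffered E3 containing 0.003% PTU, 0.5% DMSO and 25 μM compound. Dorsal pronephros images taken in agarose-filled 96-well plates were reduced to maximum projections, on which 16 reference points were set by hand in Fiji for a macro to compute distances and angles. Values more than 2 SD from the feature mean were not used.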

[2] = test system: Danio rerio Tg(wt1b:EGFP) embryo, pronephros; assay: glomerular width (mean of left and right), fold change vs DMSO control; higher = wider glomerulus
In short: as §1

[3] = test system: Danio rerio Tg(wt1b:EGFP) embryo, pronephros; assay: fraction of imaged embryos annotated as normal kidney; higher = less nephrotoxic; extreme values may be limits of the assay
In short: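 Tricaine-anaesthetised Tg(wt1b:EGFP) zebrafish larvae were oriented dorsally in agarose-filled 96-well plates, and their pronephroi were recorded by widefield fluorescence at 470 nm in 10 z-slices. Before this, the dechorionated embryos had been exposed in 12-well plates to 25 μM compound in 0.5% DMSO and 5 mM HEPES-buffered E3 with 0.003% PTU, from 24 to 48 hpf at 28.5°C. Maximum projections were annotated manually for each embryo, and the read-out is the fraction per treatment classed as normal kidney.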

[4] = test system: Danio rerio Tg(wt1b:EGFP) embryo, pronephros; assay: pronephric angle neck segment to proximal convoluted tubule (mean of left and right), fold change vs DMSO control; higher = larger pronephric angle
In short: as §1

SMILES	glomerular separation [1]	glomerular width [2]	fraction of imaged embryos annotated as normal kidney [3]	pronephric angle neck segment [4]
Cc1ccsc1/C=C/C1=NCCCN1C [Morantel tartrate]	0.982 ± 0.26	1.132 ± 0.011	0.5	1.01 ± 0.019
COc1cc(NC(C)CCCN)c2ncccc2c1 (stereo not drawn) [Primaquine diphosphate]	1.04 ± 0.21	1.04 ± 0.079	1	1.01 ± 0.074
CC1=C(/C=C/C(C)=C/C=C/C(C)=C/C(=O)O)C(C)(C)CCC1 [Retinoic acid]	3.15 ± 1.8	0.639 ± 0.044	0	1.67 ± 0.033
COc1ccccc1Oc1c(NS(=O)(=O)c2ccc(C(C)(C)C)cc2)nc(-c2ncccn2)nc1OCCO [Bosentan]	1.19 ± 0.5	1.02 ± 0.034	0.833	1.03 ± 0.029
O=C1[C@H](CC[C@H](O)c2ccc(F)cc2)[C@@H](c2ccc(O)cc2)N1c1ccc(F)cc1 [Ezetimibe]	1.28 ± 0.36	1.01 ± 0.015	0.75	0.992 ± 0.059
C[C@]12CC[C@@H]3c4ccc(OS(=O)(=O)O)cc4CC[C@H]3[C@@H]1CCC2=O [Estropipate]	1.27 ± 0.59	0.95203 ± 0.00068	0.75	1.02 ± 0.012
CC(C)C[C@H](NC(=O)[C@@H](O)[C@H](N)Cc1ccccc1)C(=O)O [Ubenimex]	1.12 ± 0.52	1.01 ± 0.048	0.833	1.01 ± 0.028
Cc1cc(-c2ccccc2)nnc1NCCN1CCOCC1 [Minaprine dihydrochloride]	1.13 ± 0.95	1.03 ± 0.03	0.75	0.9963 ± 0.0098
C#Cc1cccc(Nc2ncnc3cc(OCCOC)c(OCCOC)cc23)c1 [Erlotinib]	0.768 ± 0.23	1.05 ± 0.03	0.833	0.994 ± 0.031
CC(Oc1ccccc1)C(=O)N[C@@H]1C(=O)N2[C@@H]1SC(C)(C)[C@@H]2C(=O)O (stereo partly drawn) [Phenethicillin potassium salt]	0.88 ± 0.24	0.963 ± 0.057	0.667	0.989 ± 0.028
COc1cc([S+](C)[O-])ccc1-c1nc2cccnc2[nH]1 (stereo not drawn) [Sulmazole]	0.979 ± 0.27	1.05 ± 0.015	0.833	0.9818 ± 0.0097
Cn1cnc2c1c(=O)[nH]c(=O)n2C [Theobromine]	0.91 ± 0.41	0.947 ± 0.022	0.667	1.0118 ± 0.00063
Nc1nc(=O)c2nc(CNc3ccc(C(=O)N[C@@H](CCC(=O)O)C(=O)O)cc3)cnc2[nH]1 [Folic acid]	0.808 ± 0.29	0.941 ± 0.044	0.636	1.04 ± 0.014
O=C(c1ccccc1)c1ccc2n1CCC2C(=O)O (stereo not drawn) [Ketorolac tromethamine]	1 ± 0.43	1.15 ± 0.013	0.667	1.04 ± 0.025
NC12CC3CC(CC(C3)C1)C2 [Adamantamine fumarate]	0.809 ± 0.31	1.07 ± 0.033	0.917	1.03 ± 0.013
Cc1cnc(C(=O)O)c[n+]1[O-] [Acipimox]	1.01 ± 0.23	1.015 ± 0.0095	1	0.94922 ± 0.00089
O=C(NCCNCC(O)COc1ccc(O)cc1)N1CCOCC1 (stereo not drawn) [Xamoterol hemifumarate]	1.01 ± 0.28	0.983 ± 0.011	1	0.98 ± 0.045
Clc1ccc(C(Cn2ccnc2)OCc2csc3c(Cl)cccc23)c(Cl)c1 (stereo not drawn) [Sertaconazole nitrate]	3.82 ± 1.8	0.727 ± 0.039	0	1.56 ± 0.052
OCCN1CCN(CCCN2c3ccccc3Sc3ccc(Cl)cc32)CC1 [Perphenazine]	0.838 ± 0.23	1.07 ± 0.063	0.917	1.03 ± 0.012
CC(C)CC(=O)N[C@H](C(=O)N[C@H](C(=O)N[C@@H](CC(C)C)[C@@H](O)CC(=O)N[C@@H](C)C(=O)N[C@@H](CC(C)C)[C@@H](O)CC(=O)O)C(C)C)C(C)C [Pepstatin A]	0.947 ± 0.11	1.03 ± 0.012	0.818	1.01 ± 0.041
O=C(O)c1ccccc1C(=O)Nc1ccc(S(=O)(=O)Nc2nccs2)cc1 [Phthalylsulfathiazole]	0.926 ± 0.31	1.02 ± 0.015	0.833	0.943 ± 0.071
C#C[C@]1(O)CC[C@H]2[C@@H]3CCc4cc(O)ccc4[C@H]3CC[C@@]21C [Ethinylestradiol]	1.64 ± 0.76	0.823 ± 0.015	0.667	1.3 ± 0.015
CC(=O)[C@H]1CC[C@H]2[C@@H]3C=CC4=CC(=O)CC[C@@]4(C)[C@@H]3CC[C@]12C [Dydrogesterone]	1.29 ± 0.6	1.04 ± 0.02	0.833	0.973 ± 0.012
CCCc1cc(=O)[nH]c(=S)[nH]1 [Propylthiouracil]	0.81 ± 0.17	1.058 ± 0.0069	1	1.02 ± 0.044
Nc1ccc(/N=N/c2ccccc2)c(N)n1 [Phenazopyridine hydrochloride]	1.27 ± 0.52	0.979 ± 0.025	0.583	1.101 ± 0.01
CN(CCCN1c2ccccc2CCc2ccccc21)CC(=O)c1ccc(Cl)cc1 [Lofepramine]	1.23 ± 0.38	0.98 ± 0.035	0.917	1.09 ± 0.011
CCCNC(=O)NS(=O)(=O)c1ccc(Cl)cc1 [Chlorpropamide]	1.09 ± 0.39	1.06 ± 0.087	0.75	1.051 ± 0.0085
